Rin1 Abl inh – inhibitors of human Rin1-Abl protein interaction | P00519+Q13671 | TR-FRET Rin1/Abl binding, biochemical | inhibition, % at 7.35 µM | hit rate 0.4% among 360,000; in the data active = inhibition above about 5%, passing the limit was not always enough
p97 inhibitor – blocks human p97 ATPase activity. inhibition, % at 8 µM. recombinant p97 ATPase, Kinase-Glo ATP luminescence, 3 h. hit rate 0.42% among 220,000. P55072; in the data active = inhibition above about 15%;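 also: 0% = DMSO vehicle and 100% = wells lacking enzyme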
LYPLA1 counter – counter-screen for PME1 inhibitors: inhibitors of human LYPLA1. O75608. recombinant LYPLA1, FP-Rh probe fluorescence polarization. inhibition, % at 5.9 µM. hit rate 0.16% among 320,000;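 active = inhibition above the mean of all tested compounds plus 3 SD, set per campaign, cut at about 14% in these data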;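 also: inhibitors block serine hydrolase probe labeling of LYPLA1 so polarization falls; 0% = enzyme with DMSO and 100% = wells lacking LYPLA1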
LYPLA2 inh – blocks human lysophospholipase 2, a PME1 counter-screen. inhibition, % at 5.9 µM. hit rate 0.38% among 320,000. recombinant LYPLA2, FP-Rh probe fluorescence polarization. O95372;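 active = inhibition above the screen-wide mean plus 3 SD, limit set per campaign, cut at about 26% in these data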;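 also: 0% = LYPLA2 with DMSO and 100% = wells lacking LYPLA2 enzyme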
PREPL inh – inhibitors of human prolyl oligopeptidase-like enzyme PREPL. recombinant PREPL, fluorescence polarization activity-based probe. inhibition, % at 5.96 µM. hit rate 0.68% among 320,000; in the data active = inhibition above about 43%;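 also: 0% = enzyme with DMSO and 100% = wells lacking enzyme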
Hck-Nef inh – blocks Nef-activated human Hck kinase. P08631. Recombinant Hck-YEEI plus Nef, Z-Lyte FRET kinase assay. inhibition, % at 20 µM. hit rate 0.68% among 220,000. AID 463187;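 active = Hck-Nef kinase inhibition above about 50%, limit read from the data; inactive = inhibition below that limit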;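 also: 0% = DMSO with Hck plus Nef and 100% = Hck alone without Nef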
Target sequence (P08631 whole entry, looked up): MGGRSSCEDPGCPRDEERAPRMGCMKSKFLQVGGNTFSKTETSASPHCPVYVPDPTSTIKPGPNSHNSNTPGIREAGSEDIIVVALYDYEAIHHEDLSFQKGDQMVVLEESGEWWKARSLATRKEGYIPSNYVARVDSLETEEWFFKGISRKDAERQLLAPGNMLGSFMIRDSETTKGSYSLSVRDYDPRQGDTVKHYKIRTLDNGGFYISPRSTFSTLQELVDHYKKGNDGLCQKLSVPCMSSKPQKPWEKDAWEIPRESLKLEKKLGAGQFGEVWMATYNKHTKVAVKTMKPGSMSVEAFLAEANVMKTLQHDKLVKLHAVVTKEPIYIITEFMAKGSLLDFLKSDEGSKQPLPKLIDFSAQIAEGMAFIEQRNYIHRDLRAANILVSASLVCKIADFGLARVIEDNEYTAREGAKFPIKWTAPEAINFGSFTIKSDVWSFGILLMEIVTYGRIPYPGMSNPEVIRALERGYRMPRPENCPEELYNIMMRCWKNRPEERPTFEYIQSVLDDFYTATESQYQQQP
An asterisk follows results filed as active; / = no result given; + = active, no number. The list is not random: actives were taken first. Their share in the collection is about 1.7%.

SMILES	Rin1 Abl inh	p97 inhibitor	LYPLA1 counter	LYPLA2 inh	PREPL inh	Hck-Nef inh
O=C(Nc1cccc(Cl)c1)Nc1nnc(-c2ccncc2)s1	-3.6	0.8	-11.1	-5.9	7.1	56.8*
COc1ccc(NC(=O)CC2CC3CCC2C3)cc1S(=O)(=O)N1CCOCC1 (stereo not given)	-0.5	/	/	/	12.2	/
CCc1ccc(S(=O)(=O)/N=C2\C=CC(=O)c3ccccc32)cc1	/	4.4	-17.2	-12.0	28.0	38.1
O=C1c2cccc3cccc(c23)C(=O)N1CCN1CCN(CC(O)COc2ccccc2)CC1 (stereo not given)	-3.3	2.8	3.0	30.8*	-15.6	-0.6
CN(CCO)c1nc(N)c2c(N)nc3c(c2c1C#N)CC(=O)N3C1CCCC1	/	7.0	-2.2	1.4	39.1	0.6
Cc1nc(SCC(=O)N2CCC(Cc3ccccc3)CC2)[nH]c(=O)c1C	2.1	/	2.8	4.7	1.8	/
O=C1Nc2cc(C(=O)NCC3CCCO3)ccc2S/C1=C/c1ccccc1F (stereo not given)	-7.4	/	-1.6	0.0	-2.3	/
COn1c(C)c(C)c2c3nonc3ccc21	3.4	18.8*	/	/	/	-9.6
COC(=O)CCC(=O)OC1(C)C(=O)C2=CN(CCc3ccccn3)C(c3ccc(OC)cc3)=CC2=C(Br)C1=O (stereo not given)	1.1	/	0.7	7.0	43.9*	/
Cc1ccc(S(=O)(=O)N2CCN(C(=O)c3ccccn3)CC2)c(C)c1	4.3	2.5	-0.2	2.8	5.0	22.4
COc1cccc(COC(=O)C2CCN(S(=O)(=O)c3ccc(C)cc3C)CC2)c1OC	-2.6	/	-0.9	1.4	2.5	/
CCOc1ccc2nc(Cl)c(C3CC(c4ccco4)=NN3S(=O)(=O)c3ccccc3)cc2c1 (stereo not given)	-1.2	4.1	-2.0	-18.7	7.4	59.1*
C#CCOCCOCCOCCNc1nc(N2CCN(C(=O)CCCCCCCCCCNC(=O)[C@H](CCCCN)n3cc(C[C@@H](C)CC)nn3)CC2)nc(N2CCN(C(=O)CCCCCCCCCCNC(=O)[C@H](CCCN=C(N)N)n3cc(C[C@@H](C)CC)nn3)CC2)n1	11.4	/	-5.3	-7.2	66.2*	/
CCCCCCC(=O)N1CCC(c2nc3c(nnn3Cc3ccccc3Cl)c(=O)[nH]2)CC1	-1.6	-3.3	6.9	38.5*	13.1	-0.1
O=C(O)c1ccc(N/N=C/C(Br)=C/c2ccccc2)cc1	-1.2	14.7*	0.0	2.8	12.8	12.2
C=CCNC(=S)/C(=C(\[O-])c1ccc(Cl)cc1)[n+]1ccccc1	-1.9	14.7*	1.4	-0.1	8.3	-9.9
CN(C)c1ccc(/C=C2\C(=O)N(c3ccc([N+](=O)[O-])cc3)N=C2N2CCOCC2)cc1	/	23.3*	/	/	/	5.3
COc1ccc(N2CC(C(=O)N/N=C/c3ccc(C)cc3)CC2=O)cc1 (stereo not given)	-1.0	14.7*	-2.7	4.1	9.8	10.2
CCCn1c(=N)c(C(=O)NC2CCCC2)cc2c(=O)n3cccc(C)c3nc21	-3.2	0.2	0.1	-0.8	20.2	187.3*
COc1cc(/C=C2/SC(=O)NC2=O)ccc1Oc1ccc([N+](=O)[O-])cc1[N+](=O)[O-]	-1.5	5.9	-3.5	22.2	-10.8	51.5*
COC(=O)c1sc(-c2ccccc2)cc1NC(C)=O	2.5	-2.0	-0.1	6.8	-23.2	17.0
Cc1cccn2c(=O)c3cc(C(=O)NC4CCCC4)c(=N)n(C4CCCC4)c3nc12	-1.3	0.9	-2.5	-2.3	38.5	65.6*
COc1ccc(N2CCN(C(=O)c3ccc(COc4ccc5c(C)cc(=O)oc5c4)cc3)CC2)cc1	-2.1	0.9	3.6	63.1*	9.7	3.4
COc1ccc(C(CNC(=O)c2cccc(S(=O)(=O)N(C)c3ccccc3)c2)N2CCCC2)cc1 (stereo not given)	0.1	/	-0.2	1.7	-26.3	/
COc1cc(/C=N/N=C2/C(=O)Nc3ccccc32)ccc1O	-3.4	1.1	6.6	6.1	5.0	9.8
SMILES	Rin1 Abl inh	p97 inhibitor	LYPLA1 counter	LYPLA2 inh	PREPL inh	Hck-Nef inh
O=[N+]([O-])c1cccc(CN2CCCCCC2)c1	0.4	/	1.6	4.1	29.9	/
CC1=NN(c2ccc(C)c(C)c2)C(=O)C1C(c1cccc(O)c1)C1C(=O)N(c2ccc(C)c(C)c2)N=C1C (stereo not given)	2.1	35.4*	-2.2	9.8	37.1	-0.9
COc1ccc(NS(=O)(=O)c2cccc(C(=O)OCC(=O)NC3CC3)c2)cc1	-1.1	/	/	/	/	/
COc1ccc(-c2noc(CN(C)Cc3ccccc3)n2)c(OC)c1OC	-1.6	/	/	/	/	/
COc1ccc(S(=O)(=O)Nc2cc(Sc3ncn[nH]3)c(O)c3ccccc23)cc1	/	30.9*	/	/	/	22.2
CC(C)(C)C1=CC(=O)C(=O)C(C(C)(C)C)=C1	-2.2	-1.7	1.4	1.0	-8.7	55.7*
CCOc1ccc(NC(=O)Nc2ccc3nsnc3c2)cc1	-4.8	-0.6	-3.8	5.3	17.1	18.9
CC(=O)C1=C(C)OC(N)=C(C#N)C1c1cccc2ccccc12 (stereo not given)	0.4	14.6*	-2.6	-6.4	-2.3	2.7
Cc1cc(C)c(C)c(S(=O)(=O)N2CCN(C(=O)c3ccccn3)CC2)c1C	3.7	/	-1.4	-10.4	-1.3	/
O=C(NCCO)C(=O)Nc1cc2c3c(c1)CCN3C(=O)CC2	1.0	/	1.2	3.7	-0.3	/
CCCCC(CC)C(=O)Oc1ccc(O)c(C(C)(C)C)c1 (stereo not given)	9.2*	-5.6	-2.6	-2.8	4.6	24.7
Cc1ccc(NC(=O)CC(=O)Nc2ccc(C)cc2C)c(C)c1	-1.2	/	-0.6	-1.6	0.6	/
CCC1(C)Cc2c(sc(NC(=S)NC(=O)c3ccccc3)c2C#N)CO1 (stereo not given)	-3.8	5.2	-1.5	0.4	1.1	1.9
O=C(/C=C/c1ccc(O)c(O)c1)O[C@H](Cc1ccc(O)c(O)c1)C(=O)O	/	/	/	/	/	51.8*
CCCCN(CC)CCNC(=O)CN(C)S(=O)(=O)c1ccc2c(c1)c(=O)n(C)c(=O)n2C	-0.5	15.3*	-3.1	0.8	18.4	0.1
Cc1ccc(-c2c(C(=O)Nc3ccccc3C)c(C)[nH]c(=S)c2C#N)o1	-33.0	2.9	-6.1	-3.8	14.6	55.7*
COC(=O)c1cc(S(=O)(=O)NCC2CCN(Cc3ccccc3F)CC2)c[nH]1	1.8	/	-5.1	3.9	3.2	/
Brc1ccc(CSc2nnc(-c3cccnc3)o2)cc1	1.9	0.5	1.7	11.1	-0.8	51.1*
Cc1cccn2c(=O)c3cc(C(=O)NC4CCCC4)n(C)c3nc12	0.5	/	-1.7	3.2	2.5	/
C#CCN(C[C@@H]1[C@@H](OC(=O)NCc2ccccc2F)[C@@H](OC(=O)NCc2ccccc2F)Cn2c(=O)ccc(=O)n21)S(=O)(=O)c1ccc(C)cc1	-0.1	/	/	/	/	/
CCOc1ccc(/C=C2\SC(=S)N(C(C(=O)O)c3ccccc3)C2=O)cc1OC (stereo not given)	2.0	-1.5	1.6	-0.4	8.9	28.5
CCn1c(=N)c(C(N)=O)cc2c(=O)n3cccc(C)c3nc21	/	-1.6	/	/	/	+
COc1ccc(C(=O)NCC(c2ccco2)N2CCc3ccccc32)c(OC)c1 (stereo not given)	0.4	/	0.0	-1.9	-7.0	/
COCCNC(=O)c1cc2c(=O)n3cccc(C)c3nc2n(Cc2ccncc2)c1=N	-3.3	-1.2	3.4	1.9	10.5	151.1*
CN(c1ccccc1)S(=O)(=O)c1cccc(C(=O)NCC(=O)Nc2ccc(F)c(F)c2F)c1	-0.8	/	/	/	6.6	/

Screens as filed in PubChem BioAssay.
